Hits are enriched below; roughly 3.5% of the tested compounds scored in any of these assays.
TbPYK inhibitor – inhibitors of Trypanosoma brucei pyruvate kinase; hit rate 0.12% among 410,000; Potency, µM (top dose mostly 76.8 µM), most hits filed as inhibitors; TbPYK enzyme, Kinase-Glo Plus ATP luminescence, 45 min; also: nearly all actives have a fitted effect of over 50% in size
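Quantitative HTS: titrated library compounds versus trypanosomal pyruvate kinase in TEA buffer (pH 7.2) containing KCl, MgCl2, BSA and Tween-20. Reactions were initiated with ADP, 130 uM final. Kinase-Glo Plus luminescence was read after 45 min at RT.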
NS1 inh – blocks influenza NS1 protein function | Potency, µM (doses to about 46.1 µM) | hit rate 0.4% among 270,000 | AID 2326; calls by dose curve; also: actives are rising curves; nearly all actives have a fitted effect of over 50% in size
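OD600 was taken as the measure of yeast growth restored by compound in an NS1-expressing S. cerevisiae strain. Cells had been washed out of glucose medium and diluted 1:100 into galactose -URA medium, pH 6.0.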
Giardia FBPA inh – blocks Giardia fructose-bisphosphate aldolase activity; A8B2U2; purified Giardia FBPA; Potency, µM (series often up to 59.6 µM), hits mostly inhibitors; hit rate 0.71% among 290,000; also: nearly all actives have a fitted effect of over 55% in size
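Giardia FBPA (40 nM reagent) was preincubated 10 min at RT with compound (up to 57.5 uM final), then substrate plus GAPDH/TPI/NAD/arsenate coupling system with diaphorase/resazurin was added; resorufin fluorescence (525/598 nm) was read after 20 min.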
LmPK inh – blocks Leishmania mexicana pyruvate kinase activity; purified LmPK, Kinase-Glo ATP luminescence, 1 h; Potency, µM (titrated, usually from 57.5 µM), usual class: inhibitors; hit rate 0.37% among 290,000; AID 1721
Target sequence (Q27686 whole entry, looked up): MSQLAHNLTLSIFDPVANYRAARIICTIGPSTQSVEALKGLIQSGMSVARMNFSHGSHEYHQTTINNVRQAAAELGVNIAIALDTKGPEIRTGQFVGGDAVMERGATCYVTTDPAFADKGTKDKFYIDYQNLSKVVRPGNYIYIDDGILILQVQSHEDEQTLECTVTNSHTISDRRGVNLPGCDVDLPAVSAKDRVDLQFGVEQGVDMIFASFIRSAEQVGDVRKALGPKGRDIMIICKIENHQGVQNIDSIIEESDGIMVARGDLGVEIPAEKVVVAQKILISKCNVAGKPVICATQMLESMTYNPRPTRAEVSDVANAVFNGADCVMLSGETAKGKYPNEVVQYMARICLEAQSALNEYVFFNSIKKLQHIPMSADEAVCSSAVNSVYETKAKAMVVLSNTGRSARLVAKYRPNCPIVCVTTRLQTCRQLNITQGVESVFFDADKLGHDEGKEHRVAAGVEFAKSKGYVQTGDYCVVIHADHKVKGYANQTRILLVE
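qHTS format; LmPK 0.1 nM; substrates PEP 0.5 mM and ADP 0.1 mM. One-hour room-temperature incubation, then coupled luciferase luminescence; 0.5 nM enzyme wells mark activation.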
Sm TGR block – inhibitors of Schistosoma mansoni thioredoxin glutathione reductase; hit rate 3% among 360,000; purified TGR, DTNB reduction, TNB absorbance 405 nm; Q962Y6; Potency, µM (doses to about 114 µM), most hits filed as inhibitors; also: nearly all actives have a fitted effect of over 60% in size
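Kinetic colorimetric format: TGR-catalysed, NADPH-driven DTNB reduction monitored via TNB absorbance. Enzyme dispensed at 20 nM; compound exposure 15 min at room temperature before reaction start.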
RE007 growth inh – less growth of the S. pombe RE007 Vpr strain | Potency, µM (series often up to 92.2 µM), actives largely listed as inhibitors | S. pombe RE007 Vpr strain, BacTiter-Glo ATP luminescence, 24 h | hit rate 0.21% among 360,000 | AID 651644; active = well fitted falling curve with a large enough effect; inconclusive = small, poorly fitted or top-dose-only effect; inactive = no such curve, though single readings can be large or run the other way; also: nearly all actives have a fitted effect of over 50% in size
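Fission yeast strain RE007, carrying one chromosomally integrated HIV-1 vpr copy, was seeded at OD 0.01 in PMG+AL medium with 23 nL pinned compound. After 24 h at 30 °C and 99% humidity, viability was read by BacTiter-Glo luminescence.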
Numbers stand for hits. Unless noted, calls follow the shape of the dose curve; as a rule, active = well fitted curve in the direction sought with a large enough effect; inconclusive = small, poorly fitted or top-dose-only effect, or another doubt; inactive = no such curve, though single readings can be large; an effect the other way counts as inactive or inconclusive.

Cc1ccccc1NC(=O)Cn1c(=O)n(CCc2ccccc2)c(=O)c2sc3ccccc3c21 was read as TbPYK inhibitor inactive and Sm TGR block inactive.
`O=C(Cn1c(-c2cccs2)cc2ccccc21)NCCCN1CCN(c2ccc(F)cc2)CC1` gave TbPYK inhibitor inactive and Sm TGR block inactive.
`COc1cc(Cl)c(C)cc1NC(=O)NC1COc2ccccc2C1` (stereo not drawn) gave TbPYK inhibitor inactive and Sm TGR block inactive.
For Cc1ccc(C)c(Cn2c(=O)n(C(C)C)c(=O)c3oc4ccccc4c32)c1 the results were TbPYK inhibitor inactive and Sm TGR block inactive.
CCOCCc1nn2c(=O)cc(COC(=O)c3ccco3)nc2s1 was read as TbPYK inhibitor inactive and Sm TGR block inactive.
`CCOc1ccc2[nH]c(=O)c(CN(CC3COCCO3)C(=O)c3ccco3)cc2c1` (stereo not drawn) gave TbPYK inhibitor inactive, NS1 inh inactive, Giardia FBPA inh inactive, LmPK inh inactive, Sm TGR block inactive and RE007 growth inh inactive.
For CCCCn1c(-c2csc(CC)c2)n[nH]c1=S the results were TbPYK inhibitor 4µM, NS1 inh inactive, Giardia FBPA inh inactive, LmPK inh inconclusive, Sm TGR block inactive and RE007 growth inh inactive.
Screening CCN(CC)c1ccc2c(c1)CCCN2 returned NS1 inh inactive, Giardia FBPA inh inconclusive, LmPK inh inactive and Sm TGR block 5.01µM.
`Cc1ccc(NC(=O)c2c(C)oc3ccc(O)c(CN4CCCCCC4)c23)cc1` gave TbPYK inhibitor inactive and Sm TGR block inactive.
c1ccc(-c2nc(-c3ccncc3)no2)cc1 was read as TbPYK inhibitor inactive, NS1 inh inactive, Giardia FBPA inh inactive, LmPK inh 14µM, Sm TGR block inactive and RE007 growth inh inactive.
CCN1C(=O)C(=Cc2ccc(N3CCOCC3)o2)C(=O)N(CC)C1=S was read as TbPYK inhibitor inactive, NS1 inh inactive, Giardia FBPA inh inactive, LmPK inh inactive, Sm TGR block inactive and RE007 growth inh inactive.
For COC(=O)c1sc(N2C(=O)C(=O)/C(=C(/O)c3ccc(C)cc3)C2c2ccco2)nc1C (stereo not drawn) the results were TbPYK inhibitor inactive, NS1 inh inactive, Giardia FBPA inh inactive, LmPK inh inactive, Sm TGR block 7.1µM and RE007 growth inh inactive.
Screening CC(C)(C)OC(=O)NC(NC(=O)OCC1c2ccccc2-c2ccccc21)C(=O)O (stereo not drawn) returned Giardia FBPA inh inactive.
For CC(Oc1cccc(Cl)c1)C(=O)Nc1nc(-c2ccccn2)cs1 (stereo not drawn) the results were TbPYK inhibitor inactive, Sm TGR block inactive and RE007 growth inh 45µM.
`Fc1ccc(Br)cc1C1C=C(c2ccc(Br)cc2)Nc2nnnn21` (stereo not drawn) gave TbPYK inhibitor inactive and Sm TGR block inactive.
CCCC/C=C/[C@H](C)[C@@](C)(COC(=O)c1ccc(Br)cc1)Cc1ccccc1 was read as Giardia FBPA inh inactive.
CCc1sc(C(=O)N2CCc3ccccc32)cc1C was read as TbPYK inhibitor inactive, Giardia FBPA inh inactive, LmPK inh 25µM, Sm TGR block inactive and RE007 growth inh inactive.
Screening O=C(Cn1c(=O)n(CCc2ccccc2)c(=O)c2cccnc21)Nc1ccc(F)cc1 returned TbPYK inhibitor inactive and Sm TGR block inactive.
For Cn1c(=O)c([N+](=O)[O-])c(Cl)c2ccccc21 the results were TbPYK inhibitor inactive, NS1 inh inactive, Giardia FBPA inh inactive, LmPK inh inactive, Sm TGR block 0.45µM and RE007 growth inh inactive.
Screening CC(=O)Oc1ccc(N2C(=O)C3C4C=CC(C5CC45)C3C2=O)cc1[N+](=O)[O-] (stereo not drawn) returned TbPYK inhibitor inactive, NS1 inh inactive, Giardia FBPA inh inactive, LmPK inh inactive, Sm TGR block 10µM and RE007 growth inh inactive.
Screening O=[N+]([O-])c1cccc(CN2C(COCc3ccccc3)CCC=CS2(=O)=O)c1 (stereo not drawn) returned Giardia FBPA inh inactive.
CCOC(=O)/C=C(\C)Sc1cc(=O)oc2ccccc12 was read as TbPYK inhibitor inactive, NS1 inh inconclusive, Giardia FBPA inh inactive, LmPK inh inactive, Sm TGR block 22µM and RE007 growth inh inactive.
CCOC(=O)c1ccc(N=C2SC(C(=O)NC)CC(=O)N2Cc2ccc(F)cc2)cc1 (stereo not drawn) was read as TbPYK inhibitor inactive, Giardia FBPA inh inactive, LmPK inh inactive, Sm TGR block inactive and RE007 growth inh inactive.
For CCOCCCn1c(SCC(=O)Nc2ccccc2Cl)nc2c(oc3ccccc32)c1=O the results were TbPYK inhibitor inactive and Sm TGR block inactive.
Screening COc1ccc2nc(Nc3nc(CSc4nnnn4-c4ccccc4)cc(=O)[nH]3)nc(C)c2c1 returned TbPYK inhibitor inactive, NS1 inh inactive, Giardia FBPA inh inactive, LmPK inh inactive, Sm TGR block inactive and RE007 growth inh inactive.
CCOC(=O)C1=C(C)OC(=CC=Cc2ccccc2)C1=O was read as TbPYK inhibitor inactive and RE007 growth inh inactive.
`Cn1cnc([N+](=O)[O-])c1S(=O)(=O)c1cccc(Cl)c1` gave TbPYK inhibitor inactive, NS1 inh inactive, Giardia FBPA inh inactive, LmPK inh inactive, Sm TGR block 0.28µM and RE007 growth inh inactive.
`CCN(CC)CCN1C(=O)C(=O)/C(=C(/O)c2ccc(OC)cc2)C1c1ccco1` (stereo not drawn) gave TbPYK inhibitor inactive, NS1 inh inactive, Giardia FBPA inh inactive, LmPK inh inactive, Sm TGR block 40µM and RE007 growth inh inactive.
Cc1ccccc1Cc1c(C)nc2nc(SCC(=O)NCc3ccco3)nn2c1C was read as TbPYK inhibitor inactive, NS1 inh inactive, Giardia FBPA inh inactive, LmPK inh inactive, Sm TGR block 25µM and RE007 growth inh inactive.
For N#Cc1c(-c2ccco2)cc(C2CC2)nc1N the results were TbPYK inhibitor inactive, NS1 inh inactive, Giardia FBPA inh inactive, LmPK inh inactive, Sm TGR block 10µM and RE007 growth inh inactive.
Screening CCOc1ccc2[nH]c(SCC(=O)OC)c([N+](=O)[O-])c2c1 returned TbPYK inhibitor inactive, NS1 inh inactive, Giardia FBPA inh inactive, LmPK inh inactive, Sm TGR block 44.7µM and RE007 growth inh inactive.

Bioassay records from PubChem BioAssay.
